Only some compounds are listed: those with a hit (about 5.2% of all), similar ones and a draw of the others.
rTrxR1 inhibitor: blocks rat thioredoxin reductase 1 | O89049 | recombinant rTrxR1, NADPH fluorescence consumption, selenite substrate | Potency, µM (series often up to 114 µM), actives largely listed as inhibitors | actives 1% (n = 390,000); further: nearly all actives have a fitted effect of over 65% in size
Target sequence (O89049 whole entry, looked up): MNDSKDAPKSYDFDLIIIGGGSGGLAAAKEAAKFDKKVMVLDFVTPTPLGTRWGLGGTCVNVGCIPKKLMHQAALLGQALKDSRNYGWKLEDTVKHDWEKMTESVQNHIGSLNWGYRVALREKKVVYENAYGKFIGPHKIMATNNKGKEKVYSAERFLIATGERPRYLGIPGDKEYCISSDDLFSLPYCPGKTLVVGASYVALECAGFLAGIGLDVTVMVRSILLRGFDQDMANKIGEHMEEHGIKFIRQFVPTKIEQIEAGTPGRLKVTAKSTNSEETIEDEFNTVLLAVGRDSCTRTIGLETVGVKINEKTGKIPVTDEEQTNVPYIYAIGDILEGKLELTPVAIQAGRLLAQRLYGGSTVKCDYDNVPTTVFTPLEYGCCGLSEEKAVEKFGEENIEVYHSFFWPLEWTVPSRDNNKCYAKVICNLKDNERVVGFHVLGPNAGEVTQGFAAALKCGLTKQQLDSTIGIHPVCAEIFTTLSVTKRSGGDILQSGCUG
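Rat TrxR1 (90 nM in the dispensed reagent) was pre-reduced with 400 uM NADPH for 5 min at room temperature, then incubated with compound for 15 min. After 400 uM selenite was added, NADPH fluorescence (Ex 340/Em 450 nm) was followed for 8 min.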
VDR inh: inhibitors of human vitamin D receptor; VDR-SRC2-3 peptide fluorescence polarization, 2 h; Potency, µM, most hits filed as inhibitors; actives 0.93% (n = 400,000); AID 504847
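Fluorescence polarization assay measuring small-molecule disruption of VDR binding to the coregulator peptide SRC2-3. Compounds were pin-transferred (23 nl) into the reagent mix and incubated 2 h at room temperature before reading.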
TrxR1 substrate: substrates of rat thioredoxin reductase 1. O89049. purified TrxR1 substrate turnover, NADPH consumption readout. Potency, µM (doses to about 114 µM). actives 0.01% (n = 390,000); further: nearly all actives have a fitted effect of over 50% in size
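Rat TrxR1, dispensed at 90 nM, was prereduced with 400 uM NADPH (final) for 5 min at ~22 deg C, then incubated with compound 15 min before 400 uM selenite. A first-read NADPH fluorescence drop versus no-compound background flagged substrates.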
mIDH1 inhibitor: human IDH1 R132H inhibition | O75874 | IDH1-R132H enzyme, NADPH consumption, diaphorase/resazurin fluorescence | Potency, µM (doses to about 76.6 µM), actives largely listed as inhibitors | actives 0.093% (n = 390,000); further: nearly all actives have a fitted effect of over 65% in size
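IDH1-R132H (0.5 ug/mL dispensed) in pH 7.5 Tris buffer was preincubated 30 min with compound, then given a substrate mix of 0.016 mM NADPH and 2 mM alpha-KG for 80 min at room temperature; remaining NADPH was read by diaphorase/resazurin fluorescence.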
PLK1 PBD inh: inhibitors of human PLK1 polo-box domain binding. Potency, µM, most hits filed as inhibitors. actives 2.8% (n = 360,000). Plk1 PBD binding of FITC phosphopeptide, fluorescence polarization. P53350; further: series mostly up to about 57 µM; nearly all actives have a fitted effect of over 65% in size
Sfp PPTase inh: Sfp phosphopantetheinyl transferase inhibition | Q9F4F7 | Biochemical Sfp PPTase activity, qHTS | Potency, µM, usual class: inhibitors | actives 3.5% (n = 310,000) | AID 1490;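 further: the enzyme is Sfp with the accession as filed and its product quenches rhodamine fluorescence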
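Buffer: 50 mM Hepes-Na pH 7.6, 10 mM MgCl2, 0.01% Nonidet P-40, 0.01% BSA. Enzyme 15 nM, pre-exposed to compound 15 min; substrates then added and fluorescence change tracked over 30 min.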
A number is an active result; i = inactive; ? = inconclusive; nt = no result given; [ ] = remark or other dose. The call rests on the fitted dose curve; in most records, active means well fitted curve in the direction sought with a large enough effect; inconclusive means small, poorly fitted or top-dose-only effect, or another doubt; inactive means no such curve, though single readings can be large; an effect the other way counts as inactive or inconclusive.

SMILES	rTrxR1 inhibitor	VDR inh	TrxR1 substrate	mIDH1 inhibitor	PLK1 PBD inh	Sfp PPTase inh
c1ccc(C2NCCc3ccccc32)cc1 (stereo not drawn)	i	?	i	i	27µM	i
CCCn1c(SCC(=O)N2CCCC(C)C2)nnc1-c1cccnc1 (stereo not drawn)	i[11.4 µM]	i	i[11.4 µM]	i	30µM	i
CCOC(=O)CN(C(=O)COc1ccc2c(C)cc(=O)oc2c1)c1ccc(OCC)cc1	i	i	i	i	i	i
CC(=O)Nc1ccc(NC(=O)C/C(C)=N/NC(N)=S)cc1	i	i	i	i	i	56µM
CC(C)(C)c1ccc(OCC(=O)NNC(=S)NC(=O)c2ccccc2[N+](=O)[O-])c(Br)c1	?	i	i	i	i	40µM
Cc1ccc(CN2CCN(Cc3ccco3)CC2)cc1	i	i	i	i	i	?
CC(C)C(C(=O)O)N1C(=O)/C(=C/c2cccn2C)SC1=S (stereo not drawn)	i	i	i	i	i	i
CCC(=O)N1c2ccccc2CC1C(=O)NCCc1ccccc1 (stereo not drawn)	i	i	i	i	nt	nt
CC1CC(C)CN(C(=O)Nc2ccc(Br)cc2)C1 (stereo not drawn)	i	i	i	i	29.9µM	i
O=C(O)/C(=C\c1ccco1)NC(=O)c1ccccc1	i	i	i	i	i	i
CCNc1ncc2nc(-c3cccs3)c(=O)n(-c3ccccc3)c2n1	nt	?	nt	nt	nt	i
COCC(=O)Nc1cc([N+](=O)[O-])ccc1C	i	i	i	i	12µM	i
O=C(CCC1CCCN(C(=O)c2ccc3c(c2)OCCO3)C1)NCc1ccccc1F (stereo not drawn)	i	i	i	i	i	i
O=C(O)c1ccccc1-c1ncc(-c2ccccc2)o1	i	i	i	i	i	nt
COc1ccccc1NC(=O)COC(=O)c1cc([N+](=O)[O-])ccc1N1CCCC1	i	i	i	i	i	nt
COc1cc(C)c(S(=O)(=O)N2CCCC2)cc1C	i	i	i	i	i	i
COc1cc(/C=C2\CCCc3c2nc2ccccc2c3C(=O)O)cc([N+](=O)[O-])c1O	i	i	i	i	i	i
O=C(O)c1ccc(CN(Cc2ccccc2)S(=O)(=O)c2ccc(Cl)cc2)cc1	i	?	i	i	24µM	i
COC(=O)c1sccc1NC(=S)N1CCCCC1	i	i	i	i	i	i
O=C(CN1C(=O)COc2ccc(S(=O)(=O)N3CCOCC3)cc21)NCc1ccc(Cl)cc1	i	i	i	i	nt	nt
Cc1cc(Br)ccc1-n1[nH]c(C)c(C=Nc2cccc3nsnc23)c1=O	i	i	i	i	27µM	i
COc1ccc(CN2C(=O)c3cccnc3C2=O)cc1S(=O)(=O)N(C)c1cccc(C)c1	i	i	i	i	24µM	i
CN(C)S(=O)(=O)c1ccc(N2CCCC2)c(C(=O)NNC(=O)c2ccccc2)c1	i	i	i	i	i	nt
Cc1cc(C)c(S(=O)(=O)N2CCN(C(=O)N3CCCCC3)CC2)c(C)c1	i	i	i	i	i	i
Cc1cccc(NC(=O)CN2CCSc3ccccc32)c1	i	i	i	i	i	i
SMILES	rTrxR1 inhibitor	VDR inh	TrxR1 substrate	mIDH1 inhibitor	PLK1 PBD inh	Sfp PPTase inh
CC(=O)Nc1c(O)nc(SCC(=O)Nc2c(C)cccc2C)[nH]c1=O	i	i	i	i	i	79µM
C=CCOc1c(Br)cc(CNn2cn[nH]c2=S)cc1OC	i	i	i	i	i	i
Cc1cc(NC(=O)CSc2nc(N)c(NC(=O)c3ccco3)c(=O)[nH]2)no1	i	?	i	i	29.9µM	?
O=C1CCCN1CCCNc1ccc2nnc(CCC(=O)N3CCN(c4ccc(F)cc4)CC3)n2n1	?	i	i	i	27µM	i
COc1cccc2c1Oc1ncccc1N(C(=O)CCC(=O)NCc1ccc(OC(C)C)cc1)C2	i	i	i	i	nt	nt
Clc1ccc2c(N/N=C/c3cccnc3)ccnc2c1	i	i	i	i	i	50.1µM
CC1CCN(C(=S)c2ccccc2O)CC1	i	?	i	i	15µM	28µM
C=CCN1CCc2c(cc(O)c(O)c2Cl)C(c2ccccc2)C1 (stereo not drawn)	?	i	i	i	i	?
Cc1cccc(C)c1NC(=O)/C(=C/c1ccco1)c1ccccc1	i	i	i	i	i	22µM
O=c1/c(=C\c2ccc(O)cc2)sc2n1C(c1ccccc1)C(c1ccccc1)=NN=2 (stereo not drawn)	i	i	i	i	i	50µM
O=C(NCc1ccccc1)C(c1ccc(F)cc1)N1CCN(c2ccccc2F)CC1 (stereo not drawn)	nt	nt	nt	nt	i	nt
Cc1cc(C)c(NC(=S)N(CCN2CCCCC2)Cc2ccco2)c(C)c1	i	i	i	i	21.2µM	i
O=C(c1ccc2c(c1)OCCO2)N(Cc1cccnc1)c1nc2ccc(F)cc2s1	i	i	i	i	nt	nt
Fc1ccc(C(Nc2ccccc2Cl)c2nnc(-c3ccccc3Cl)o2)cc1 (stereo not drawn)	i	i	i	i	nt	nt
CCn1c(=S)sc2nc(C)sc21	i	?	i	i	21µM	nt
COc1cc(-c2nc3ccccn3c2/N=C/c2ccc(F)cc2)ccc1O	i	i	i	i	i	50µM
O=C(Cn1cnc2nc3c(cc2c1=O)CCCC3)N1CCN(c2ccccc2)CC1	i	i	i	i	nt	nt
O=C(CCC(=O)NCCO)NCCO	i	i	i	i	i	i
CCOC(=O)c1sc(=S)n(C)c1NC(=O)c1ccccc1Cl	i	?	i	i	11.9µM	17.8µM
CCOC(=O)CN1C(=O)N[C@@H](c2ccccc2)[C@H](C(=O)OC)[C@H]1C	nt	nt	nt	nt	nt	i
CCNC(=S)NNc1nc(N2CCCCC2)nc(N2CCOCC2)n1	i	i	i	i	i	11µM
O=C1Nc2ccccc2C1=Nc1ccc(F)cc1	i	?	i	i	i	i
CCC(=O)Nc1cccc(C(=O)/C=C/c2ccc(F)cc2)c1	i	?	i	i	i	i
COc1ccc(-c2csc(N(CC(C)C)C(=O)c3ccco3)n2)cc1	i	i	i	i	i	i
COc1ccc(-c2csc(NNC3=NCCCCC3)n2)cc1	i	?	i	?	6.7µM	13µM
COC(=O)c1ccccc1NC(=O)CCS(=O)(=O)c1ccc(Br)cc1	?	?	i	i	12µM	i
COc1ccc2c(C#CCCO)c(-c3ccc(S(C)(=O)=O)cc3)sc2c1	i	i	i	i	27µM	nt
